Hit rate of the full screen: of about 53,000 sequences, about 3,700 (7%) were called active. Shown is part of a subset that was picked to be rich in actives. Values without a mark were called inactive.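 How the source made its calls: active means gene knockdowns whose robust z-score for IL-1 alpha signal is at least 2 or at most -2, so actives lie on both sides; inactive means the rest.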

The experiment can be described thus: Components of the Cytosolic LPS Sensing Pathway: Gene Identification via Genome-wide siRNA Screen.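 Further: robust z of the log signal after scaling to non-targeting control siRNA wells of the plate.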 To be noted: RAW264.7 macrophages, IL-1a HTRF, actives lie on both sides, screened at 100 nM (by protocol), cells primed 5 h with Pam3CSK4 first. In a few lines:
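Three distinct siRNAs per gene were tested singly at 100 nM in RAW264.7 macrophages. Following Pam3CSK4 priming and 24 hour LipidA transfection, IL-1a secretion was read by HTRF.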
Take GGAUCUUGAUCCACAUCUCTT against Padi6: the z-score is -2.47 (active). Then CCAGCAUUAUCCAUAUCAATT against Nat2, with 0.786; and GGCCACCGUUCAAAAAAUUTT against Dctn5, with -0.226; and GGAGUGUUGGAUGCUACCATT against Ache, with -1.12. Then CCAGACAUGAUACUCCGGCTT against Tssk3, with 2.57 (active); and GGAUUAUGGACCUCUUGGUTT against 4930595M18Rik, with 0.554; and GGAUAAAUGCCAUUUUGGATT against Cpeb1, with -0.664.

In the case of GCAUUUAUAAUUGCUGAACTT against Cbx1, the z-score was -0.637. Then CCCUAUUUGACAAAUUCCUTT against Cdo1, with 0.245; and GGUUCAGCUGACGUAAAAATT against BC048562, with -2.1 (active).

With CCUAUCGAGUGAAAGUAAATT against Abcg2, the z-score was -0.304.

For GGAGGCAGCCAAAGAAAACTT against Bmp8a, the z-score was 0.462. Then GGUCAUGUCCAUCCCAAAGTT against Ficd, with 1.15; and GGAAACCAGACUUUCCCUATT against Vmn1r43, with -0.18; and GGACAAUGUGAUGAAGAUUTT against Fgfr3, with -0.843. With CCGGGAAAUUCUGUUAGCCTT against Pla2g1b, the z-score was -1.95. GGUGUGUUUGCUAUUUCCATT against Olfr259: the z-score is 0.4. Then GGAAAUUGGCACCAUUACUTT against St3gal1, with 2.14 (active); and GCAAUAGCAGCAACUCUUATT against Dbpht1, with -0.369. Turning to GCGAUUGAGAGGCUACACUTT against Pigb, the z-score was 0.402. As for GCGAUGACCAAAAAUAUUGTT against Tmc1, the z-score is -0.0131. With GGUGUAUAGCUGUUGUGGGTT against Dennd2d the figure was -1.41. Turning to CCUCAUGUCUACAAAGUUATT against Gvin1, the z-score was -1.14. With GGCCAGACAUGUUGAAGAATT against Ssna1 the figure was -2.42 (active). With GGAAGGUGGCUAUUUUAAUTT against Acsl3, the z-score is -0.207. For the sequence GGAAGAUGAACAUCAAACATT against Dglucy, the z-score is 0.855.

With GGCUUUUCACAAAACUGUUTT against Zfp120, the z-score was 1.07.

Turning to GCUCAACACUCGACAUUGUTT against Rrm1, the z-score was -2.56 (active).

As to GCUGCUGAUAACAUCCGACTT against Golga5, the z-score was 0.554.

In the case of CCCUCUCUACGAUGACUCUTT against Parm1, the z-score was -2 (active). As for GGUUGUACUGAGUAGCUGGTT against Slc7a4, the z-score was 0.997. With CCAGCUUCAUGCGUUUAAATT against Stx16 the figure was 1.4. Regarding GGAAUACAAAUUCAAGAUCTT against Vamp5, the z-score was -0.82. With CCAUCCCAUUUAAUGGAUGTT against Olfr1257 the figure was 1.09; with GGUCUCUUUCAUGCUCGCATT against Agr3, 3.06 (active). Then GGUACCUCUACACAGAUGATT against Fgf21, with 0.0136; and CCCUUUCCUAUUUGUUAUGTT against Serpinb3d, with 0.754; and GGUCUCUGGUAAGAAGAGCTT against Zfp276, with 2.95 (active).

Consider CGACUUCACCUUAUUCCUGTT against Nle1, for which the z-score was 0.811. For GGAGCCUAUCGCUUUACUCTT against Vps16, the z-score is 1.18. For GCAGCAGUUGGCUAAAACATT against Bbof1, the z-score is -1.14.

For the sequence “GCACAGUGUAACUUAGGGCTT against Cenpb”, the z-score was -0.525. With GGAACUGAUAUCAUGUACATT against Slc25a5 the figure was 2.15 (active); with GGCUCAAGCGAAAAGCAGATT against Serping1, -0.46; with AAAGGACUGCCUAAGACAATT against Vmn1r203, -0.921. Then GGUUCCAAGUCAAAGAGUUTT against Foxl1, with -0.47; and CAUCUUUCAUCAAAUAACUTT against Krtap31-2, with 2.49 (active); and GGAAUUCAAGGGCUCCACATT against Grip1, with 0.378. Then CCUCAAAAUGGCUAUGGACTT against 1520401A03Rik, with 0.587; and GGGCUGCUAUUUUGAUGGUTT against Chrd, with 0.704.

With GGAGCAGAAAGAAAUUUCCTT against Gpa33, the z-score was 0.48. Consider GCUGUGACUCUACUGGAGGTT against Zfp397, for which the z-score was 0.746. With GGCCCAGAAGGUUAUCAUCTT against Ptf1a the figure was 0.606; with GGGUUUUCUUGUGUGAAAATT against Pomp, -2.93 (active). Take GCCUGAUUGACUUAGAGUCTT against Eps8: the z-score is 0.821. Then GGGCUUCAAACCCACAGAATT against Nova2, with -1.19; and GGACAAGAUGAACUUUUCCTT against Pomp, with -2.85 (active); and GCAACAUAUGUUCAAGAUCTT against Ccdc163, with 0.53. With CGACUGUCGUUUGUUGAUGTT against Tktl2 the figure was -0.766.

As for CCAAUAAAAGUUGAGAGCUTT against Krt18, the z-score was -0.272. Then GCUAUUGCUCGCAUCAAUGTT against Prps1l1, with 0.989; and AGCUGACUGUAAAAAAACCTT against Fuom, with 0.19. As to GGAAAUUGGUCCAGUUAUUTT against Magee1, the z-score is 1.37. As for GGUAUAUCCCUCACAAAAGTT against Dnah2, the z-score is -1.69. Regarding “GCUCAGCAAUACUUCCUACTT against Itgal”, the z-score is -0.188. Turning to GGGCCUUCACAAUGUCCUUTT against Brca1, the z-score is 2.68 (active). With GGUAAGGACUAUUUGAAUUTT against Lpar1, the z-score is -0.429. Then GCAAUGUUCUCCGUAAACATT against Acss2, with 1.15; and GGUUUUGAGAAGAUAACUCTT against Zfp236, with 0.67.
